# High-throughput results: PubChem BioAssay, National Center for Advancing Translational Sciences (NCATS)
# An excerpt weighted towards active compounds, which were near 6.5% of everything screened.
# VACV mCherry inh = inhibitors of vaccinia virus infection (mCherry reporter signal); Vaccinia virus mCherry reporter infection, fluorescence; Potency, µM (highest dose often 36.5 µM), without a hit: at the top dose activity change, negative = inhibition, actives largely listed as inhibitors; 0.63% of 310,000 active; calls by dose curve; tested in A549 cells; also: potency is read from the fitted curve at half-maximal effect; nearly all actives have a fitted effect of over 35% in size
# FMDV inh = antivirals against foot and mouth disease virus. FMDV antiviral cell-based qHTS. 1.2% of 410,000 active. Potency, µM (top dose mostly 57.9 µM), inactives show at the highest dose activity change, negative = inhibition, most hits filed as inhibitors. AID 1159524; calls by dose curve; tested in HEK293T cells; also: read-out not given here; potency is read from the fitted curve at half-maximal effect; nearly all actives have a fitted effect of over 45% in size
# Marburg entry inh = inhibitors of Marburg virus binding or cell entry; Potency, µM (series often up to 37.8 µM), without a hit: at the top dose activity change, negative = inhibition, usual class: inhibitors; Marburg virus pseudotyped entry inhibition, cell reporter; 1.8% of 300,000 active; calls by dose curve; tested in HEK293 cells; also: potency is read from the fitted curve at half-maximal effect
# Lassa entry inh = inhibitors of Lassa virus binding or cell entry; Lassa virus pseudotype entry inhibition, cell reporter; Potency, µM (top dose mostly 37.9 µM), without a hit: top-dose activity change, negative = inhibition, most hits filed as inhibitors; 1.2% of 300,000 active; AID 540256; calls by dose curve; tested in HEK293 cells; also: potency is read from the fitted curve at half-maximal effect; nearly all actives have a fitted effect of over 50% in size
# VACV Venus inh = inhibitors of vaccinia virus (Venus reporter); Vaccinia virus Venus reporter expression, fluorescence; 0.46% of 330,000 active; AID 720580; Potency, µM (top dose mostly 36.5 µM), without a hit: at the highest dose activity change, negative = inhibition, hits mostly inhibitors; calls by dose curve; tested in A549 cells; also: potency is read from the fitted curve at half-maximal effect; nearly all actives have a fitted effect of over 30% in size
# HCMV inh = blocks human cytomegalovirus replication | HFF cells, HCMV-luciferase reporter, 72 h; stronger effect = lower value | activity change, negative = inhibition, % at 57.5 µM | 4.5% of 410,000 active | AID 1259415; in the data active = activity change below about -60%; inconclusive = no clear call, values can overlap the other calls; inactive = above about -39%
#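 HFF cells seeded 16 h at 37C, treated with compounds, infected with luciferase-reporter HCMV at MOI 1 PFU/cell; luciferase read at 72 h post infection, normalized to buffer-only and Salinomycin controls.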
# An asterisk follows results filed as active; i = inactive; ? = inconclusive; . = not tested or not shown; [ ] = another dose, or the depositor's remark. % is scaled to controls: 0 for no effect and ±100 for the full control effect.
SMILES,VACV mCherry inh,FMDV inh,Marburg entry inh,Lassa entry inh,VACV Venus inh,HCMV inh
Cc1ccc(NS(=O)(=O)c2ccc(-n3cccn3)cc2)cc1Cl,?,34%,.,11%[46.1 µM],-9%,-33
COc1ccc(OC)c(N(CC(=O)Nc2cccnc2)S(=O)(=O)c2ccc(C)cc2)c1,?,.,?,?,-29%,3
Cc1ccc([C@H]2C[C@H](O)[C@@H](n3cc(-c4ccc(F)cc4)nn3)CN2C(=O)C2CCCCC2)cc1,4%,-32%,?,.,-25%,-21
Cc1ccc(S(=O)(=O)Nc2ccc(C(=O)Nc3ccncc3)cc2)cc1,-25%,15%,?,-12%,-10%,28
CCOC(=O)c1cc2c(C)n(-c3ccc(OCC)cc3)c(C)c2ccc1=O,?,40µM*,?,?,-23%,?
NC(=O)/C=C\C(=O)Nc1cccc(C(F)(F)F)c1,?,.,9.2µM*,?,-18%,-39
CC1(C)NCCN2C(=O)CS[C@H]21,.,.,16%[46.1 µM],.,.,.
NC(=O)c1ccc(NC(=O)c2ccc(COc3ccccc3Br)cc2)cc1,-6%,14%,-11%,15%,5%,-19
Cn1c(CNC(=O)C(Cc2ccccc2)NC(=O)c2ccccc2)cc(=O)n(C)c1=O (centres undefined),-17%,15%,?,?,-16%,-21
COC(=O)c1ccc(NC(=O)c2nc(SCc3ccccc3F)ncc2Cl)cc1,36%,.,.,.,-4%,.
CNc1nc2cnc(Nc3cccc(F)c3)cc2n1CCOC,.,.,.,.,.,15
CN1CCN(CC2(O)CCN(S(=O)(=O)c3ccc(Cl)cc3)CC2)CC1,-10%,-24%,?,4%,-9%,-69*
Cc1c(C)n(Cc2ccccc2)c2ccc(C(=O)O)cc12,1%,-19%,25%[14.2 µM],0%,-2%,44
NC(=O)c1c(Br)n(C2OC(CO)C(O)C2O)c2ncnc(N)c12 (centres undefined),11µM*,-21%,?,?,?,-83*
CC1CCC(C(C)(C)O)CC2=C1CCC2C (centres undefined),-6%,24%,.,.,1%,.
O=C(NCCc1ccc(F)cc1)C(=O)NCC1CCCN1S(=O)(=O)c1cccs1 (centres undefined),-21%,-21%,?,?,-26%,-29
CC1(C)CC(=O)c2c(S(C)(=O)=O)sc(Br)c2C1,.,-25%,.,.,.,-60*
COc1ccccc1CCn1cnc(-c2ccc(OC)c(OC)c2)c1C(C)C,2%,?,.,.,-14%,-109*
Cc1ccc(C)n1C1C(=O)N(Cc2ccc(C(C)C)cc2)c2ccccc21 (centres undefined),.,.,.,.,.,18
CCCCN(C)C(=O)c1ccc2c(c1)N(Cc1cccc(Cl)c1)C(=O)c1ccccc1S2=O (centres undefined),-16%,-8%,.,?,-12%,-81*
O=C(Nc1ccccc1Cl)c1cc(C2CCCCN2C(=O)CCCc2ccccc2)on1 (centres undefined),i,-17%,.,.,9%,28
Oc1ccccc1-[n+]1c(-c2ccccc2)cc(-c2ccccc2)cc1-c1ccccc1,-6%,28µM*,.,.,2%,-84*
CCCC(c1nnnn1Cc1ccc(OC)cc1)N1CCN(c2ccccc2OC)CC1 (centres undefined),.,35µM*,?,?,-29%,-4
COC(=O)c1ccccc1-c1cc(C)cc2c1OC(CNC(=O)c1cc(C)n(C)n1)C2 (centres undefined),i,20%,.,.,-10%,.
CC(/C=C/c1ccccc1)=N\Nc1nc(C)cc(C)n1,-17%,35%,0%,23%,-12%,-15
SMILES,VACV mCherry inh,FMDV inh,Marburg entry inh,Lassa entry inh,VACV Venus inh,HCMV inh
COc1cc2c(cc1OC)C(C1c3cc4c(cc3CCN1C)OCO4)OC2=O (centres undefined),.,-2%,.,.,.,1
COc1ccc(NC(=O)c2c(C)nn(Cc3ccccc3)c2Cl)cc1S(=O)(=O)N1CCOCC1,.,?,.,.,.,-72*
COc1ccc(-n2c(=O)c3ccccc3n(CC(=O)NCCc3ccccc3)c2=O)c(OC)c1,-11%,-14%,-5%[46.1 µM],-3%[46.1 µM],2%,-25
O=C(Nc1cnns1)Oc1ccccc1,-13%,-17%,.,.,-12%,-23
Cn1cc([N+](=O)[O-])c(C(=O)Nc2cc(Oc3cccnc3)cc([N+](=O)[O-])c2)n1,i,?,-30%[46.1 µM],-21%,-14%,-106*
CCN(CC)S(=O)(=O)c1ccc(OC)c(NC(=O)CCS(=O)(=O)Cc2ccccc2)c1,-19%,-12%,-1%,?,-13%,-69*
CCCS(=O)(=O)NC(=O)C1(C)CCCN(C(=O)c2cccc(C(F)(F)F)c2)C1 (centres undefined),25%,-16%,.,.,3%,23
O=C(OCCN1C(=O)c2cccc3c(N4CCOCC4)ccc(c23)C1=O)c1cccc(Cl)c1,-12%,?,?,?,-19%,.
COc1ccccc1N1CCN(C(=O)c2cc3cc(Cl)ccc3[nH]2)CC1,.,2%,.,.,.,33
CCOC(=O)c1c(C)[nH]c(C(=O)N2CCN(c3ccc(OC)cc3)CC2)c1C,?,28%,?,7.9µM*,-18%,-35
CCn1c(SCC(=O)c2[nH]c(C)c(C(C)=O)c2C)nnc1-c1ccccc1,?,25µM*,?,-15%,?,-37
C[C@@H]1CC2CCCC2[C@]2(O1)C(=O)Nc1ccccc12 (some centres undefined),.,.,-4%[14.2 µM],.,.,.
Cc1c(/C=N/Nc2nc3ccccc3[nH]2)c2ccccc2n1C,i,?,?,?,-28%,-96*
COC(=O)c1ccc(O)cc1,-12%,10%,18%,9%,-3%,4
COc1ccc(C(c2nnnn2Cc2ccccc2)N2CCC(n3c(=O)[nH]c4ccccc43)CC2)cc1 (centres undefined),-28%,-22%,.,.,-25%,-65*
COC(=O)c1c(N)n(-c2ccc(NC(C)=O)cc2)c2nc3ccccc3nc12,.,-29%,-1%,-6%,-13%,-66*
CC(C)C(=O)NC(Nc1cccc2cccnc12)C(Cl)(Cl)Cl (centres undefined),-25%,?,-24%,11%,-14%,-33
COc1ccc(CCC(=O)Nc2c(-c3ccc(N(C)C)cc3)[nH][nH]c2=O)cc1,26%,-9%,.,.,-9%,-68*
Fc1ccc(Nc2nc(SCc3cccc(F)c3)nc3ccccc23)cc1,-1%,-3%,.,-24%[46.1 µM],-12%,-87*
O=C(NNC(=O)c1ccc2ccccc2c1)c1ccc(Cl)c(Cl)c1,?,4%,1%[46.1 µM],0%[46.1 µM],6%,-28
CCn1c(=O)c2cc(C(=O)NCCCN3CCC(C)CC3)sc2c2ccccc21,-24%,-7%,?,?,-22%,-76*
Cc1cc(C(=O)NCc2nnc3n2CCN(Cc2ccc4c(c2)Cc2ccccc2-4)CC3)c(C)o1,-10%,-28%,.,.,-6%,.
CCCC1(c2ccccc2)NC(=O)N(CC(=O)Nc2sc(-c3ccccc3)cc2C(=O)OCC)C1=O (centres undefined),i,14%,?,?,-1%,-62*
COc1ccc2ccccc2c1CN1CCc2nnc(C(NS(C)(=O)=O)C(C)C)n2CC1 (centres undefined),-7%,-19%,.,.,-11%,.
